We go through 14 molecules from PubChem BioAssay (NCI).

The panel holds about 83,000 compounds, 20% with a hit somewhere; the sample as a whole holds those more often.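 Single-concentration screen, 48 h exposure, 96-well plates. Endpoint: percent growth. Below 10 = active.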 Unmarked numbers belong to inactive results. Activity calls are given as the source filed them.

Among the test systems are NCI-H23 lung; NCI-H226 lung; NCI-H322M lung; HOP-62 NSCLC; NCI-H460 lung; HOP-92 NSCLC; NCI-H522 lung; A549/ATCC NSCLC; 786-0 renal; COLO 205 colon.
What all share (assay): NCI-60 one-dose screen, 48 h (100 = growth as untreated, 0 = no growth, -100 = all killed)
Common to all, as to settings: 10 µM unless noted

On to `O=c1c(F)cn(Cc2ccccc2CCl)c(=O)n1Cc1ccccc1CCl`, for which the growth with NCI-H23 lung was -63.1% (active); in the experiment with NCI-H226 lung it was -22% (active); with NCI-H322M lung it was -19.3% (active); with HOP-62 NSCLC it was -51.7% (active); in the experiment with NCI-H460 lung, -75% (active); with HOP-92 NSCLC, -77.5% (active). Further, the growth is -61.6% (active) in the experiment on NCI-H522 lung, 1.3% (active) in the experiment with A549/ATCC NSCLC, -54.7% (active) in the experiment on 786-0 renal and -75.3% (active) with COLO 205 colon.

As for `O=C1/C(=C/c2ccc(OCCCOc3ccc(Cl)cc3)cc2)N=C2SCCCN12`, the growth in the experiment on NCI-H23 lung was 49.7%; in the experiment on NCI-H226 lung it was 86.4%; with NCI-H322M lung it was 103%; in the experiment with HOP-62 NSCLC it was 99.1%; in the experiment on NCI-H460 lung it was 98.1%; in the experiment on HOP-92 NSCLC, 92.5%. The growth in the experiment on NCI-H522 lung was 34.6%; in the experiment with A549/ATCC NSCLC, 73.4%; in the experiment on 786-0 renal, 82.1%; with COLO 205 colon, 78.2%.

`CSc1nc2c(c(=O)[nH]1)C1(C(=O)Nc3ccccc31)c1c(nc(SC)[nH]c1=O)N2`: the growth in the experiment with NCI-H23 lung is 105%; with NCI-H226 lung, 94.9%; in the experiment on NCI-H322M lung, 92.5%; with HOP-62 NSCLC, 113%; with NCI-H460 lung, 103%; in the experiment on HOP-92 NSCLC, 98.8%. For the same molecule, the growth in the experiment on NCI-H522 lung is 123%; in the experiment with A549/ATCC NSCLC it was 100%; in the experiment on 786-0 renal, 103%; with COLO 205 colon, 109%.

Consider `CCCCC[C@H]1C/C=C2/C(=O)C=C[C@@H]2C/C=C\CCCC(=O)O1`, for which the growth in the experiment on NCI-H23 lung was -17.4% (active); in the experiment on NCI-H226 lung, -65.1% (active); in the experiment on NCI-H322M lung, -52.7% (active); in the experiment with HOP-62 NSCLC it was -46.3% (active); in the experiment on NCI-H460 lung, -1.5% (active); with HOP-92 NSCLC it was -39.5% (active). Also, the growth is -78.4% (active) with NCI-H522 lung, -23.6% (active) with A549/ATCC NSCLC, -76.4% (active) with 786-0 renal and -47.6% (active) in the experiment with COLO 205 colon.

Regarding `COc1ccc2nc(NC(=O)CSc3nnc4n3S(=O)(=O)c3ccccc3N4c3ccccc3)sc2c1`, the growth in the experiment with NCI-H23 lung was 87.4%; with NCI-H226 lung, 101%; in the experiment on NCI-H322M lung, 91.2%; with HOP-62 NSCLC, 94.7%; with NCI-H460 lung, 104%; in the experiment with HOP-92 NSCLC, 46.6%. The growth was 64.5% with NCI-H522 lung, 44.8% with A549/ATCC NSCLC, 101% in the experiment with 786-0 renal and 96.1% with COLO 205 colon.

On to `O=c1nc2oc3ccc4ccccc4c3cc-2s1`, for which the growth is 45.5% in the experiment on NCI-H23 lung; 37.5% in the experiment on NCI-H226 lung; 35% in the experiment with NCI-H322M lung; 23% with HOP-62 NSCLC; 11.1% with NCI-H460 lung; 14.2% in the experiment with HOP-92 NSCLC. Also, the growth with NCI-H522 lung is -3.74% (active); in the experiment with A549/ATCC NSCLC it was 35.1%; in the experiment with 786-0 renal, 23%; in the experiment with COLO 205 colon it was 30.4%.

On to `CC(=O)Nc1ccc(-n2c(O)c(/C=N/NC(=O)Cc3ccccc3Nc3c(Cl)cccc3Cl)sc2=S)cc1`, for which the growth with NCI-H23 lung was 95.4%; in the experiment on NCI-H226 lung it was 104%; in the experiment on NCI-H322M lung it was 102%; in the experiment with HOP-62 NSCLC, 99.7%; with NCI-H460 lung, 101%; in the experiment with HOP-92 NSCLC, 92.7%. Moreover, the growth was 94.2% in the experiment on NCI-H522 lung, 101% in the experiment on A549/ATCC NSCLC, 102% in the experiment on 786-0 renal and 119% in the experiment with COLO 205 colon.

On to `OCC(O)c1nc2ccc3[nH]ncc3c2c2c1CCCC2` (stereo not given), for which the growth was 2.08% (active) in the experiment with NCI-H23 lung; -4.5% (active) in the experiment with NCI-H226 lung; 8.59% (active) in the experiment with NCI-H322M lung; 10.6% in the experiment with HOP-62 NSCLC; 5.14% (active) with NCI-H460 lung; -10.3% (active) with HOP-92 NSCLC. Also, the growth in the experiment with NCI-H522 lung was 13.3%; with A549/ATCC NSCLC, 6.34% (active); in the experiment with 786-0 renal, 4.15% (active); with COLO 205 colon it was 1.61% (active).

In the case of `CCOc1cc2ncc(C#N)c(Nc3ccc(F)c(Cl)c3)c2cc1NC(=O)CC1CCSS1` (stereo not given), the growth in the experiment with NCI-H23 lung is -50.6% (active); in the experiment on NCI-H226 lung, -50.9% (active); with NCI-H322M lung it was -74.5% (active); in the experiment with HOP-62 NSCLC, -66% (active); in the experiment with NCI-H460 lung it was -64.4% (active); in the experiment on HOP-92 NSCLC, -15.3% (active). The growth was -48.6% (active) in the experiment with NCI-H522 lung, -75.6% (active) with A549/ATCC NSCLC, 12.1% in the experiment on 786-0 renal and -73.5% (active) in the experiment on COLO 205 colon.

As for `Cc1cc(N2CCSCC2)nc(NC2CCCC(Nc3ccnc4cc(Cl)ccc34)C2)n1` (stereo not given), the growth with NCI-H23 lung is 35.1%; in the experiment with NCI-H226 lung it was 18.2%; in the experiment with NCI-H322M lung it was -28.8% (active); in the experiment on HOP-62 NSCLC it was -46.2% (active); with NCI-H460 lung it was -11.2% (active); with HOP-92 NSCLC, -66.1% (active). In addition, the growth in the experiment with NCI-H522 lung was -52.5% (active); in the experiment with A549/ATCC NSCLC, 7.52% (active); in the experiment on 786-0 renal, -91.6% (active); in the experiment with COLO 205 colon, -74.8% (active).

Regarding `CC1=CC(=NN=c2cc(C)n([O-])c(C)c2)C=C(C)[N+]1=O`, the growth in the experiment on NCI-H23 lung was 95.5%; in the experiment on NCI-H226 lung, 64.2%; in the experiment on NCI-H322M lung, 114%; with HOP-62 NSCLC, 79.6%; with NCI-H460 lung, 102%; in the experiment on HOP-92 NSCLC, 93.2%. Further, the growth is 67.6% with NCI-H522 lung, 87.4% with A549/ATCC NSCLC, 79.3% in the experiment with 786-0 renal and 29.8% in the experiment on COLO 205 colon.

Take `COc1cc2nnc3c4cccnc4[nH]c3c2cc1OC`: the growth in the experiment with NCI-H23 lung was 89.6%; in the experiment on NCI-H226 lung, 40.5%; in the experiment with NCI-H322M lung it was 110%; in the experiment on HOP-62 NSCLC it was 96.9%; in the experiment with NCI-H460 lung, 25.6%; with HOP-92 NSCLC, -40.8% (active). Also, the growth is -75.7% (active) in the experiment on NCI-H522 lung, 47.2% in the experiment with A549/ATCC NSCLC, 7.43% (active) with 786-0 renal and 50.2% in the experiment on COLO 205 colon.

For `Nc1n[nH]c2cc(F)c([C@@H]3Nc4ccc5[nH]ncc5c4[C@H]4C5CCC(C5)[C@@H]34)cc12` (stereo not given in full), the growth is 26.4% in the experiment with NCI-H23 lung; 15% with NCI-H226 lung; 54.7% with NCI-H322M lung; 26.1% with HOP-62 NSCLC; -11.2% (active) in the experiment on NCI-H460 lung; 45.7% in the experiment with HOP-92 NSCLC. In addition, the growth is -19% (active) in the experiment on NCI-H522 lung, 8.81% (active) in the experiment with A549/ATCC NSCLC, 25.4% in the experiment on 786-0 renal and -26.9% (active) with COLO 205 colon.

In the case of `COc1ccc(S(=O)(=O)N2CCCCC2)cc1NC(=O)c1[nH]c(C)c2c1CCCCC2=O`, the growth was 26% with NCI-H23 lung; 46.2% in the experiment on NCI-H226 lung; 31.8% with NCI-H322M lung; 26% in the experiment on HOP-62 NSCLC; 34.8% in the experiment with NCI-H460 lung; 26.9% in the experiment on HOP-92 NSCLC. The growth is 7.18% (active) in the experiment with NCI-H522 lung, 28.2% in the experiment with A549/ATCC NSCLC, 32.3% in the experiment with 786-0 renal and 22.9% with COLO 205 colon.
